What all share (assay): DAPPL (digital affinity profiling via proximity ligation, sequencing); 10 mM Tris-HCl pH 7.5, 50 mM NaCl, 1 mM DTT, 4% glycerol, room temperature, 30 min; GST-TFs on glutathione beads, 16-mer random dsDNA library, 0.1% formaldehyde crosslink after washing; high values mean tight binding
Settings in all cases: protein: recombinant; tags: N-terminal GST; dsDNA, one strand shown

One test addresses T1, FLI1 (Homo sapiens, UniProt Q01543 1-452).
T1 sequence: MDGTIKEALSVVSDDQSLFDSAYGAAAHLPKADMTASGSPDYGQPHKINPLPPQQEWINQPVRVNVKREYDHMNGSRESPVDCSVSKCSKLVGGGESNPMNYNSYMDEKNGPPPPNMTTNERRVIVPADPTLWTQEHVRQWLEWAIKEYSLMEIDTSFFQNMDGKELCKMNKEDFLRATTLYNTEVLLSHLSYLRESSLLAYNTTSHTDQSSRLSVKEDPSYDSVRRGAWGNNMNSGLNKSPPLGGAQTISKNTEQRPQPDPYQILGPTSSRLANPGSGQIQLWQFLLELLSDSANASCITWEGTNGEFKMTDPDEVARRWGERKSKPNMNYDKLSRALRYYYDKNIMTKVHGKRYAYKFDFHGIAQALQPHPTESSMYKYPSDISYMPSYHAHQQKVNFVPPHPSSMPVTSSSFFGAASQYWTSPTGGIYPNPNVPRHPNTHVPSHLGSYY
Put shortly:
(§1)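 Sequencing on an Illumina NextSeq500 followed washing, crosslinking with 0.1% formaldehyde, proximity ligation (BsaI/T4 ligase, 1 h, 37 °C) and PCR amplification of pools that had been incubated for 30 min at room temperature with 200 nmole of a random double-stranded 16-mer DNA library in Tris/NaCl/DTT/glycerol buffer. Each pool held DNA-barcoded human transcription factors, expressed in yeast as GST fusions and captured on glutathione beads, plus a tag-only sample. Binding signal is a hexamer's read frequency for a factor divided by its frequency in the tag-only sample.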

In another test the target is T2, ELK1 (Homo sapiens, UniProt P19419 1-428).
T2 sequence: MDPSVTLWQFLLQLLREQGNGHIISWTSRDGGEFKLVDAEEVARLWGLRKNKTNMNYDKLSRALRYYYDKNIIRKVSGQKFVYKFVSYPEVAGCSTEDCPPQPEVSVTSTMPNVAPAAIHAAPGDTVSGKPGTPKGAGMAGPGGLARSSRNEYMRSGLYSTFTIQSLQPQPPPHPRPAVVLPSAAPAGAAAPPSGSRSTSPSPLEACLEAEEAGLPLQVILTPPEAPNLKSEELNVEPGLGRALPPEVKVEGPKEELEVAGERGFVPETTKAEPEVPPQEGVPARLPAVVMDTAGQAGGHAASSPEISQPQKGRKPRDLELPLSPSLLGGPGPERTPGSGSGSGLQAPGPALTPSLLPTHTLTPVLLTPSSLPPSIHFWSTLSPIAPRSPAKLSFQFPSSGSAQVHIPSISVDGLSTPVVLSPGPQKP
The procedure, abridged: as §1

The next test has as its target T3, GABPA (Homo sapiens, UniProt Q06546 1-454).
T3 sequence: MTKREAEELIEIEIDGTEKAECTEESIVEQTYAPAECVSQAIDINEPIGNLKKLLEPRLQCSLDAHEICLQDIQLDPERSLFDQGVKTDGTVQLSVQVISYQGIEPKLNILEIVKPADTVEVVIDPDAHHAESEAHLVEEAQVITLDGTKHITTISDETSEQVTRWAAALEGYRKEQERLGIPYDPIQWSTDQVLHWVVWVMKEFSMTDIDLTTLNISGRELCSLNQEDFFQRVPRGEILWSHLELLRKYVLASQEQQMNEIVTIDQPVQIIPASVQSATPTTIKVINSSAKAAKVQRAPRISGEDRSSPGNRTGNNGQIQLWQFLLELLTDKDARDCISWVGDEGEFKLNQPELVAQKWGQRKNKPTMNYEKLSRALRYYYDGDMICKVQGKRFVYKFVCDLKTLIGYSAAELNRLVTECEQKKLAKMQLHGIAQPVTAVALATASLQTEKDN
The procedure, abridged: as §1

In another test the target is T4, ERG (Homo sapiens, UniProt P11308 1-479).
T4 sequence: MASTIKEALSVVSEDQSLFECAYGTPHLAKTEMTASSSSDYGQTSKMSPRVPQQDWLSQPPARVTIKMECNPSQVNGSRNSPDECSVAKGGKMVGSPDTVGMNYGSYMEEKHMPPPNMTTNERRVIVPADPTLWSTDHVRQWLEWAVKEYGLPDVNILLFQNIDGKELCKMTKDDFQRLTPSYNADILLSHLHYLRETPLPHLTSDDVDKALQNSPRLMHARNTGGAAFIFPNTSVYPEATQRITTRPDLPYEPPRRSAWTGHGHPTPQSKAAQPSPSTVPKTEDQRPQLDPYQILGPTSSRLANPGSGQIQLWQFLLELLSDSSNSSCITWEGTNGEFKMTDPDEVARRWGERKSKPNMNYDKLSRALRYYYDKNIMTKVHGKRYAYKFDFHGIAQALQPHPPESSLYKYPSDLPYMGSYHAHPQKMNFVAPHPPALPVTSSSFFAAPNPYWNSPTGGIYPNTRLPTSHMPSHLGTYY
The procedure, abridged:
as §1

In another test the target is ELF1 (Homo sapiens, UniProt P32519 1-619). Put shortly: as §1
ELF1, sequence (P32519 whole entry): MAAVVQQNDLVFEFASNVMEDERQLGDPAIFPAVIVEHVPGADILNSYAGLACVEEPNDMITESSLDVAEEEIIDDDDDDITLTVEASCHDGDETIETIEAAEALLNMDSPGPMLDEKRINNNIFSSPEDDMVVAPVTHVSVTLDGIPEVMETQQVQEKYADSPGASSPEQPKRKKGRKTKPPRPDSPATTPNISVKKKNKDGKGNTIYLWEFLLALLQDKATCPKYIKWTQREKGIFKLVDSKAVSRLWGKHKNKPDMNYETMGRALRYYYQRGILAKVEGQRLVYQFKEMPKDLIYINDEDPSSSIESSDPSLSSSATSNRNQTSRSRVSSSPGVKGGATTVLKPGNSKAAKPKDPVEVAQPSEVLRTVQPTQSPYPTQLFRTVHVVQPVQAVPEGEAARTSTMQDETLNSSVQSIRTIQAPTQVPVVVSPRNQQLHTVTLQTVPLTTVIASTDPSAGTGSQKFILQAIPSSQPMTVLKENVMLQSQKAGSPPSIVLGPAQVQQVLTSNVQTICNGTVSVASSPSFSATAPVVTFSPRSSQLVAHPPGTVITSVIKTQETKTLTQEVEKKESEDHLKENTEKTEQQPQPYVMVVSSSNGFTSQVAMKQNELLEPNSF
A further test deals with T5, EHF (Homo sapiens, UniProt Q9NZC4 1-300).
T5 sequence: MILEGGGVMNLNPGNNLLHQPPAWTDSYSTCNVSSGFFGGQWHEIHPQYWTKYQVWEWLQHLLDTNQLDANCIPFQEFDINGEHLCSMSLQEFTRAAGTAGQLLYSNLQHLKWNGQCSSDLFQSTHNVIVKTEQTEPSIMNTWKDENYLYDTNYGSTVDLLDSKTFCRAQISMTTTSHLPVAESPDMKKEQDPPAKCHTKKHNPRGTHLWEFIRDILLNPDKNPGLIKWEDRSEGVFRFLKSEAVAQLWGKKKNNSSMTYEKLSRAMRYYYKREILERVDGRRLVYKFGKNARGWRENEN
The procedure, abridged:
as §1

Another test deals with SPI1 (Homo sapiens, UniProt P17947 1-270). Put shortly: as §1
For the next test, the target named is SPIB (Homo sapiens, UniProt Q01892 1-262). Put shortly:
as §1

For the next test, the target named is T6, ELK3 (Homo sapiens, UniProt P41970 1-407).
T6 sequence: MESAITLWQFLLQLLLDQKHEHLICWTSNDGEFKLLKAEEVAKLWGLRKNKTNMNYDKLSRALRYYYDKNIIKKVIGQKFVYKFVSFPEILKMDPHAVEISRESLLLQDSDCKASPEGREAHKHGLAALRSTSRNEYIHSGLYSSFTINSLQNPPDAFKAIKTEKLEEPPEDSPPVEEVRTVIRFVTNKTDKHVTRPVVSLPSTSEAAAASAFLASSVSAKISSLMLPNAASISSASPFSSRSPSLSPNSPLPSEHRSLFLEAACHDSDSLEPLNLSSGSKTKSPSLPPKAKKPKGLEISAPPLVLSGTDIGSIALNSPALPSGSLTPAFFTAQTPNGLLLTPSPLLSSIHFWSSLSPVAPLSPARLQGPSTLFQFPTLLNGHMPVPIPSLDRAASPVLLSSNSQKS
Put shortly: as §1

In another test the target is T7, FEV (Homo sapiens, UniProt Q99581 1-238).
T7 sequence: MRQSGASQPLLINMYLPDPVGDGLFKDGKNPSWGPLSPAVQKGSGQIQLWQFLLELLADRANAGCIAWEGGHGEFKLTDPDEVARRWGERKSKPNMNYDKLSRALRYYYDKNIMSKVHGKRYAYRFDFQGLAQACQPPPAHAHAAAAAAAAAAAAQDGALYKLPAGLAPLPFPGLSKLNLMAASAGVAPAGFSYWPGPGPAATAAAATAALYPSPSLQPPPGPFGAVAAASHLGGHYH
Put shortly: as §1

A further test deals with ETV5 (Homo sapiens, UniProt P41161 1-510). The procedure, abridged:
as §1

A further test concerns the target T8, SPIC (Homo sapiens, UniProt Q8N5J4 1-248).
T8 sequence: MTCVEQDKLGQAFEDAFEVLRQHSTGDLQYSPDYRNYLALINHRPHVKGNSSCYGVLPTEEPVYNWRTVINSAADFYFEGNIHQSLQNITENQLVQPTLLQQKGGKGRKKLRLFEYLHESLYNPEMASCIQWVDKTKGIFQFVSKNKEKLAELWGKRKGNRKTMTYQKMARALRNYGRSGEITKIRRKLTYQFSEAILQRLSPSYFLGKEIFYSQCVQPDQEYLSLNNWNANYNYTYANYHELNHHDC
The procedure, abridged:
as §1

The next test deals with ELF4 (Homo sapiens, UniProt Q99607 1-663). The procedure, abridged: as §1
ELF4, sequence (Q99607 whole entry): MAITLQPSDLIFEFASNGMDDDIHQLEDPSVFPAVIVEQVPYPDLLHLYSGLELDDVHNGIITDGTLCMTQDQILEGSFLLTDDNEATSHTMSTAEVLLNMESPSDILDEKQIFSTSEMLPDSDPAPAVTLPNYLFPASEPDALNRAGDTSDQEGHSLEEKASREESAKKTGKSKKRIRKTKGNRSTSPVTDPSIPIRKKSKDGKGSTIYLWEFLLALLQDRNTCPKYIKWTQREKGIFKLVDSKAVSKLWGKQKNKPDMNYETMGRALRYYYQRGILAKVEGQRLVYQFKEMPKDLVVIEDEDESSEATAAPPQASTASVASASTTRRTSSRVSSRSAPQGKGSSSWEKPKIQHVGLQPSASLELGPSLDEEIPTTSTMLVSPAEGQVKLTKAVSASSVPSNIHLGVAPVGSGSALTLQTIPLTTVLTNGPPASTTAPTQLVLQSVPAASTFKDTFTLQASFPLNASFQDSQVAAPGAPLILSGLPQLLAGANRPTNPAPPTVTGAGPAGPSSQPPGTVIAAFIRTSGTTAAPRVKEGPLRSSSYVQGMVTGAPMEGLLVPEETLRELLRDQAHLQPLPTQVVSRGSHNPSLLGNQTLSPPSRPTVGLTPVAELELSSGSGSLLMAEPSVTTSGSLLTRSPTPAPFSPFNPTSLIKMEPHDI
In the next test the target is T9, ELK4 (Homo sapiens, UniProt P28324-2 1-405).
T9 sequence: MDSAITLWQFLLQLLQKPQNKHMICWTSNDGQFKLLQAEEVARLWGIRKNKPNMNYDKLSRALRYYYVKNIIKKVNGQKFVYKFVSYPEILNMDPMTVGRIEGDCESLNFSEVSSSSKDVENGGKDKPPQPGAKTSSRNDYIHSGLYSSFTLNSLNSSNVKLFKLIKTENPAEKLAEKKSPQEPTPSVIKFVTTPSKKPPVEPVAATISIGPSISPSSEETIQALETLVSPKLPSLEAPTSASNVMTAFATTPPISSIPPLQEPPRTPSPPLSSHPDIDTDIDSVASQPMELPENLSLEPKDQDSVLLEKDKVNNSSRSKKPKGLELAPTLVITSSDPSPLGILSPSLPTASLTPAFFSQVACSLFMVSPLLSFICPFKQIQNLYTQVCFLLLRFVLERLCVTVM
The procedure, abridged: as §1

In another test the target is T10, ETV2 (Homo sapiens, UniProt O00321 1-342).
T10 sequence: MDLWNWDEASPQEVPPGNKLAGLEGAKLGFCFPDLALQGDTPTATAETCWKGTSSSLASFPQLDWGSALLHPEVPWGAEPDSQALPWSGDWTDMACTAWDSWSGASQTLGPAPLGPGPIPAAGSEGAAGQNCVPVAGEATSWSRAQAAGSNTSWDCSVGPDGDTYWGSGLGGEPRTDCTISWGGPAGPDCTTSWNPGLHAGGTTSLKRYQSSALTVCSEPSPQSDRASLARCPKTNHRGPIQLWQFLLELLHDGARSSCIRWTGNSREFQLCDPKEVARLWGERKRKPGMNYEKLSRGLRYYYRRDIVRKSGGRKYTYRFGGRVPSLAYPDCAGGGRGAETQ
The procedure, abridged:
as §1

Another test has as its target T11, ELF3 (Homo sapiens, UniProt P78545 1-371).
T11 sequence: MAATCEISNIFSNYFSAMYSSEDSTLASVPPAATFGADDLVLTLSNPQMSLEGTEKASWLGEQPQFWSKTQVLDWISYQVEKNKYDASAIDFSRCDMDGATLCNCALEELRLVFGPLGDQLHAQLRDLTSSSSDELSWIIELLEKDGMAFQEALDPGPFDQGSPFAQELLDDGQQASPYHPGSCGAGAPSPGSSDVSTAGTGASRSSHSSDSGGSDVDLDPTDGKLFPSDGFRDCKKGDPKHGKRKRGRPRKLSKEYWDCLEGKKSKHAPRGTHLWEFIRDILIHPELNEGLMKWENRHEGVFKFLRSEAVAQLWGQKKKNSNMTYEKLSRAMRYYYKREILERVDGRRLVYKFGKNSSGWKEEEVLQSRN
Put shortly:
as §1

In a further test the target is ETV1 (Homo sapiens, UniProt P50549 1-477). The procedure, abridged:
as §1

ETV1, sequence (P50549 whole entry): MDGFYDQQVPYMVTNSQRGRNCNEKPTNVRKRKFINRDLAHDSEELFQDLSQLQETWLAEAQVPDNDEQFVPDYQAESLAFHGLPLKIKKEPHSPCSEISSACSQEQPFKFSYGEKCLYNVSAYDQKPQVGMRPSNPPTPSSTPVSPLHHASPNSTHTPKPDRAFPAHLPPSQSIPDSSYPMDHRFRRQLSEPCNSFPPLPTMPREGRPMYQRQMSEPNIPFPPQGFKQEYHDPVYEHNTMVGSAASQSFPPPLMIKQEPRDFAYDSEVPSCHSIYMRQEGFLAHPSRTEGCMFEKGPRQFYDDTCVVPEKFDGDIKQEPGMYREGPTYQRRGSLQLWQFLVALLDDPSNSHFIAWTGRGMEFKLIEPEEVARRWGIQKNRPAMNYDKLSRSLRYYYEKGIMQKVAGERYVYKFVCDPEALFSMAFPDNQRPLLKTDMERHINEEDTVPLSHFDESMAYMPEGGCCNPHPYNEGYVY
SPIB, sequence (Q01892 whole entry): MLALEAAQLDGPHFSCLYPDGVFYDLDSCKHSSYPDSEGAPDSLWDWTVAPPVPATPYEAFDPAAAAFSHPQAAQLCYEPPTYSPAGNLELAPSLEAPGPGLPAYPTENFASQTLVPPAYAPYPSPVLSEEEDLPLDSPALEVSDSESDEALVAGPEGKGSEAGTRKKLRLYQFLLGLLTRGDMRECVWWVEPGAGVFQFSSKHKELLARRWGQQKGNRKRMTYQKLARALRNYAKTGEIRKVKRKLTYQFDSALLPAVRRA
ETV5, sequence (P41161 whole entry): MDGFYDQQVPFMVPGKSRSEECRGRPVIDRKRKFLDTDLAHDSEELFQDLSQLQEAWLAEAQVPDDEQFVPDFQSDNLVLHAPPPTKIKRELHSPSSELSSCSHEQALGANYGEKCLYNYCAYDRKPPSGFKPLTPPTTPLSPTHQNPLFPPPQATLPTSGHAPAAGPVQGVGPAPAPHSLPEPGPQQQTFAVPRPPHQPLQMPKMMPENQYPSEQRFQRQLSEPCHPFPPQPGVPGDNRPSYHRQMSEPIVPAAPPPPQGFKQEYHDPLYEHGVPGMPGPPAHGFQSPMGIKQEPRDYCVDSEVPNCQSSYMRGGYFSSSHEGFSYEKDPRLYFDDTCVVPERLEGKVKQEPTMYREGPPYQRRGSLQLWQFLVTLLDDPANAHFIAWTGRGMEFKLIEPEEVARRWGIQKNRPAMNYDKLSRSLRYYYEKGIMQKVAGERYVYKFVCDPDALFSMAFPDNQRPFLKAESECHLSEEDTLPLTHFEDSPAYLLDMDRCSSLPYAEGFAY

Turning to CGGTCT, the binding signal is 1.24 fold enrichment (6-mer frequency, TF over GST control) with FLI1; 1.15 fold enrichment (6-mer frequency, TF over GST control) in the test with ELK1; 1.1 fold enrichment (6-mer frequency, TF over GST control) in the test with GABPA; 1.18 fold enrichment (6-mer frequency, TF over GST control) with ERG; 1.15 fold enrichment (6-mer frequency, TF over GST control) with ELF1; 1.15 fold enrichment (6-mer frequency, TF over GST control) with EHF. The binding signal in the test with SPI1 is 1.13 fold enrichment (6-mer frequency, TF over GST control); with SPIB, 1.16 fold enrichment (6-mer frequency, TF over GST control); in the test with ELK3, 1.18 fold enrichment (6-mer frequency, TF over GST control); with FEV, 1.3 fold enrichment (6-mer frequency, TF over GST control); in the test with ETV5, 1.25 fold enrichment (6-mer frequency, TF over GST control); with SPIC, 1.02 fold enrichment (6-mer frequency, TF over GST control). Also, the binding signal with ELF4 was 1.18 fold enrichment (6-mer frequency, TF over GST control); with ELK4 it was 1.12 fold enrichment (6-mer frequency, TF over GST control); in the test with ETV2, 1.24 fold enrichment (6-mer frequency, TF over GST control); in the test with ELF3 it was 1.29 fold enrichment (6-mer frequency, TF over GST control); with ETV1 it was 1.16 fold enrichment (6-mer frequency, TF over GST control).
With ACCAAC, the binding signal with FLI1 was 1.19 fold enrichment (6-mer frequency, TF over GST control); with ELK1, 1.36 fold enrichment (6-mer frequency, TF over GST control); in the test with GABPA, 1.23 fold enrichment (6-mer frequency, TF over GST control); in the test with ERG, 1.15 fold enrichment (6-mer frequency, TF over GST control); with ELF1 it was 1.24 fold enrichment (6-mer frequency, TF over GST control); with EHF, 1.18 fold enrichment (6-mer frequency, TF over GST control). In addition, the binding signal in the test with SPI1 was 1.19 fold enrichment (6-mer frequency, TF over GST control); with SPIB, 1.12 fold enrichment (6-mer frequency, TF over GST control); with ELK3, 1.18 fold enrichment (6-mer frequency, TF over GST control); with FEV, 1.19 fold enrichment (6-mer frequency, TF over GST control); in the test with ETV5, 1.22 fold enrichment (6-mer frequency, TF over GST control); with SPIC, 1.1 fold enrichment (6-mer frequency, TF over GST control). Also, the binding signal was 1.25 fold enrichment (6-mer frequency, TF over GST control) with ELF4; 1.31 fold enrichment (6-mer frequency, TF over GST control) with ELK4; 1.25 fold enrichment (6-mer frequency, TF over GST control) with ETV2; 1.2 fold enrichment (6-mer frequency, TF over GST control) in the test with ELF3; 1.16 fold enrichment (6-mer frequency, TF over GST control) with ETV1.

These data come from publication PMC7862700, “An all-to-all approach to the identification of sequence-specific readers for epigenetic DNA modifications on cytosine”.
